Assay [1] in a line: Nuclear factor erythroid 2-related factor 2/antioxidant responsive element (Nrf2/ARE) small molecule agonists: qHTS cell viability counter screen in human keratinocytes (AID 1919968; active = well fitted curve in the direction sought with a large enough effect in the repeat runs; an effect the other way counts as inactive or inconclusive; note: nearly all actives have a fitted effect of over 55% in size; note: potency is the fitted concentration of half-maximal effect). The method, boiled down: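 After a 5 h attachment period, ARE-reporter keratinocytes were dosed with compounds in DMSO and then cultured 23 h at 37 C. Cell viability came from CellTiter-Fluor signal read after a further 1 h.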
On the technique in general: Quantitative high-throughput screening tests each substance at several concentrations.

Assay [2] can be described thus: Nuclear factor erythroid 2-related factor 2/antioxidant responsive element (Nrf2/ARE) small molecule agonists: luciferase reporter gene qHTS assay in human keratinocytes (AID 1919969). Note: nearly all actives have a fitted effect of over 35% in size. Note: potency is the fitted concentration of half-maximal effect. A general note: A reporter such as luciferase makes a cellular process visible.
Assay [3] has as its target Gonadotropin-releasing hormone receptor (Homo sapiens) (UniProt P30968). Put plainly: Human gonadotropin-releasing hormone receptor (GnRHR) small molecule agonists, calcium flux assay in GnRHR-HEK293 cells (AID 1920063). Note: nearly all actives have a fitted effect of over 35% in size. The method, boiled down: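 We seeded human GnRHR-expressing HEK293 cells for 18 hours, loaded them with calcium dye for an hour at 37 C, added test compounds, and recorded fluorescence intensity kinetically for three minutes.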

Assay [4] addresses KiSS-1 receptor (Homo sapiens) (UniProt Q969F8). Briefly: Human kisspeptin (KISS1R) small molecule agonists, calcium flux assay in KISS1R-HEK293 cells (AID 1920064; active = well fitted curve in the direction sought with a large enough effect in the repeat runs; an effect the other way counts as inactive or inconclusive). The method, boiled down: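 Kinetic calcium assay, 1 s sampling over 3 min at Ex/Em 480/540, in HEK293 cells engineered with human KISS1R; compounds delivered in DMSO after 1 h dye loading.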
Assay [5] in a line: G protein-coupled receptor (GPCR) small molecule agonists, calcium flux assay: HEK293 wild type cell line counter screen (AID 1920065). The method, boiled down:
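Calcium-sensitive dye, loaded 1 h at 37 C into cells cultured 18 h, reports compound-evoked calcium release as fluorescence (Ex/Em 480/540), measured over 3 min. Agonist mode; 15-point titrations, triplicate.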
In general terms: Calcium flux is commonly read through the fluorescence of an indicator in the cells.

Assay [6] can be described thus: p53 small molecule agonists, cell-based qHTS assay with human liver microsomes (AID 1963577).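 Note: p53 response element beta-lactamase reporter cells with liver microsomes plus NADPH.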 The method, boiled down:
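16 h, 37 C exposure of p53RE-bla cells to compounds with human liver microsomes and NADPH (0.5 mg/mL final each); detection via LiveBLAzer mixture, 2 h dark at room temperature.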

Assay [7] can be described thus: p53 small molecule agonists, cell-based qHTS assay with rat liver microsomes (AID 1963578). The method, boiled down: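 With rat liver microsomes and NADPH present (0.5 mg/mL final each), p53RE-bla cells are treated with compound for 16 h at 37 C. LiveBLAzer detection mixture is then applied for 2 h at room temperature in the dark.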
Assay [8] is described as follows: p53 small molecule agonists, cell-based qHTS assay with human liver microsomes: qHTS cell viability counter screen (AID 1963579). Note: nearly all actives have a fitted effect of over 45% in size. The method, boiled down:
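In this multiplexed counter screen, the reporter plates were subsequently treated with CellTiter-Glo so that cell viability, reflected by luminescence, could be recorded for p53RE-bla cells dosed 16 h with compounds under microsomal activation (HLM and NADPH).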

Assay [9] in a line: p53 small molecule agonists, cell-based qHTS assay: qHTS cell viability counter screen (AID 1963581). Note: nearly all actives have a fitted effect of over 45% in size. The method, boiled down: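 Following 5 h attachment, HCT-116 p53RE-bla cells took up compound for 16 h at 37 C; the reporter was read with B/G FRET substrate (2 h RT), and viability then via CellTiter-Glo ATP luminescence.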
Assay [10] in a line: p53 small molecule agonists, cell-based qHTS assay (AID 1963582; active = well fitted activation curve with a large enough effect in the signal ratio in the repeat runs, not every such curve was filed as active; the % refers to the signal ratio). The method, boiled down: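 In this cell-based concentration-response screen, a p53 response element drives beta-lactamase; cells received DMSO-borne compounds after 5 h culture and were incubated a further 16 h before FRET substrate development.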
Assay [11] addresses Muscarinic acetylcholine receptor M1 (Homo sapiens) (UniProt P11229). Put plainly: Cholinergic receptor muscarinic 1 (CHRM1) small molecule antagonists, cell-based qHTS assay (AID 1963588). Note: nearly all actives have a fitted effect of over 40% in size. The method, boiled down:
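CHRM1-CHO calcium-flux assay, antagonist mode. Cells were seeded 18 h, dye-loaded 1 h at 37 C and given compound for 5 min at RT, then acetylcholine was added at 50nM. FDSS fluorescence was read 3 min; 15 concentrations, three runs.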

The nature of assay [12]: cAMP Responsive Elements (CRE) small molecule antagonists, cell-based qHTS assay (AID 1963591; active = well fitted inhibition curve with a large enough effect in the signal ratio in the repeat runs, not every such curve was filed as active; the % refers to the signal ratio). The method, boiled down: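 HEK293T cells carrying a CRE-driven beta-lactamase reporter receive compound and NKH477 (0.25 uM final) for 3 h. Fluorescence from LiveBLAzer B/G FRET substrate is read after 2 h at room temperature.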
For assay [13], the target named is Beta-2 adrenergic receptor (Homo sapiens) (UniProt P07550). Put plainly: Adrenergic beta2 receptor (ADRB2) small molecule antagonists, cell-based qHTS assay (AID 1963592). Note: series mostly up to about 92 µM; nearly all actives have a fitted effect of over 50% in size. The method, boiled down:
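Cells (CHO, stable ADRB2 overexpression) incubated 18-20hr at 37C; compounds added from DMSO; agonist mix (1nM isoproterenol, 100uM IBMX, 25uM Ro-20-1724) added; 0.5hr RT; d2-cAMP and anti-cAMP-cryptate added; 1hr RT; 665/615 nm read.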

For assay [14], the target named is D(2) dopamine receptor (Homo sapiens) (UniProt P14416). Put plainly: Dopamine D2 receptor (DRD2) small molecule agonists, cell-based qHTS assay (AID 1963594). Note: nearly all actives have a fitted effect of over 35% in size. The method, boiled down:
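HEK293 cells stably expressing human DRD2, pre-treated with PDE inhibitor Ro20-1724 (0.1 mM final) and compound 10 min at room temperature, then stimulated with NKH477 (200nM […]) for 30 min. cAMP read by HTRF (665/620 nm).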

Assay [15] has the same target. Put plainly: Dopamine D2 receptor (DRD2) small molecule antagonists, cell-based qHTS assay (AID 1963595; active = well fitted inhibition curve with a large enough effect in the signal ratio in the repeat runs, with a control signal flat; the % refers to the signal ratio). The method, boiled down:
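Antagonism was scored as restored cAMP in HEK293-DRD2 cells. These cells were stimulated with 200 nM NKH477 and 12 nM quinpirole for 30 min at room temperature, in the presence of 0.1 mM Ro20-1724.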

In assay [16] the target is 5-hydroxytryptamine receptor 2A (Homo sapiens) (UniProt P28223). Put plainly: 5-hydroxytryptamine receptor 2A (HTR2A) small molecule agonists, cell-based qHTS assay (AID 1963587). Note: nearly all actives have a fitted effect of over 30% in size. The method, boiled down:
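CHO cells stably expressing human HTR2A, plated 18 h, loaded with calcium dye 1 h at 37 C. Agonist mode: compounds added and intracellular calcium fluorescence recorded kinetically for 2 min at 1 sec intervals.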

The target of assay [17] is Muscarinic acetylcholine receptor M1 (Homo sapiens) (UniProt P11229). Briefly: Cholinergic receptor muscarinic 1 (CHRM1) small molecule agonists, cell-based qHTS assay (AID 1963589). Note: nearly all actives have a fitted effect of over 35% in size. The method, boiled down:
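Measures agonist-induced intracellular calcium rise. Stable human CHRM1 CHO line, 1 h dye load at 37 C, compounds from DMSO, kinetic fluorescence read.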

Assay [18] deals with 5-hydroxytryptamine receptor 2A (Homo sapiens) (UniProt P28223). Put plainly: 5-hydroxytryptamine receptor 2A (HTR2A) small molecule antagonists, cell-based qHTS assay (AID 1963586). Note: nearly all actives have a fitted effect of over 45% in size. The method, boiled down:
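Antagonist-mode intracellular calcium assay: DOI (4 nM) added after 5 min compound pre-incubation at room temperature to dye-loaded HTR2A-CHO cells. Fluorescence followed for 3 min, sampled every second.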

The nature of assay [19]: cAMP Responsive Elements (CRE) small molecule agonists, cell-based qHTS assay (AID 1963590). The method, boiled down:
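A CRE-responsive beta-lactamase reporter in HEK 293T cells was used. Treatment ran 3 h at 37 C; detection used LiveBLAzer B/G FRET substrate for 2 h at room temperature.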

A short description of assay [20]: p53 small molecule agonists, cell-based qHTS assay with rat liver microsomes: qHTS cell viability counter screen (AID 1963580). Note: nearly all actives have a fitted effect of over 45% in size. The method, boiled down:
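Viability is assessed in parallel with the p53 reporter read: HCT-116 p53RE-bla cells receive compounds plus rat microsomes and NADPH (0.5 mg/mL final apiece), incubate 16 h at 37 C, and then CellTiter-Glo luminescence is recorded.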

A number with no mark means an inactive call. Inconclusive results are not listed. Calls of active or inactive are those of the source. Unless noted, calls come from the whole dose curve.

KiSS-1 receptor (Homo sapiens), sequence (Q969F8 whole entry, looked up): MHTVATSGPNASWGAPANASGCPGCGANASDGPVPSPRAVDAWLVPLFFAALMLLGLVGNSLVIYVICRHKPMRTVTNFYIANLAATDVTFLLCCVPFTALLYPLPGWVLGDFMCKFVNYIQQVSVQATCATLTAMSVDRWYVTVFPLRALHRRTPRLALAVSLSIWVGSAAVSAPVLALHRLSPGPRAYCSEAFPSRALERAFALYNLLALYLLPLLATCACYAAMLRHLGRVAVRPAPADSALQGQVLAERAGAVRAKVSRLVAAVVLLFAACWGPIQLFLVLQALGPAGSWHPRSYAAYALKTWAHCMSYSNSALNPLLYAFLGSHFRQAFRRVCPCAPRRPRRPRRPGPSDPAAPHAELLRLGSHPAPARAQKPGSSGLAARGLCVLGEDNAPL
Beta-2 adrenergic receptor (Homo sapiens), sequence (P07550 whole entry, looked up): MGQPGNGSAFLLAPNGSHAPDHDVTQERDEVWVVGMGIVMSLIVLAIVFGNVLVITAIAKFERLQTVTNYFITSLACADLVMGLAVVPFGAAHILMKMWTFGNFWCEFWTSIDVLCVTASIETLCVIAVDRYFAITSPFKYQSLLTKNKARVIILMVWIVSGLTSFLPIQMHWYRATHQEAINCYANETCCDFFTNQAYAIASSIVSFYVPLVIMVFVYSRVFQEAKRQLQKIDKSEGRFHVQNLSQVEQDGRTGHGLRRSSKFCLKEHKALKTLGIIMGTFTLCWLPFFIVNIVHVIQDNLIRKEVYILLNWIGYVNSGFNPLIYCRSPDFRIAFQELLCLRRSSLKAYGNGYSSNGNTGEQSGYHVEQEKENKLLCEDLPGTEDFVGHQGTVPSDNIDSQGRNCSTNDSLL
Gonadotropin-releasing hormone receptor (Homo sapiens), sequence (P30968 whole entry, looked up): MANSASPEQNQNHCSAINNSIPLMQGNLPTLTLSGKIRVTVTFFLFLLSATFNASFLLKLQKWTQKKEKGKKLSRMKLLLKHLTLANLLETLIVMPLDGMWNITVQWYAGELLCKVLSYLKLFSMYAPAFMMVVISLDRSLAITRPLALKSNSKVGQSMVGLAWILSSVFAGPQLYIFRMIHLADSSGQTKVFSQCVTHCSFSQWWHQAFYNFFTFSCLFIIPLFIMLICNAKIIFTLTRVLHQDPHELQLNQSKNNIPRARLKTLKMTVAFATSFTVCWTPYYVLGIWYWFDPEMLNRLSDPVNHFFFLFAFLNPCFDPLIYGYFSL
D(2) dopamine receptor (Homo sapiens), sequence (P14416 whole entry, looked up): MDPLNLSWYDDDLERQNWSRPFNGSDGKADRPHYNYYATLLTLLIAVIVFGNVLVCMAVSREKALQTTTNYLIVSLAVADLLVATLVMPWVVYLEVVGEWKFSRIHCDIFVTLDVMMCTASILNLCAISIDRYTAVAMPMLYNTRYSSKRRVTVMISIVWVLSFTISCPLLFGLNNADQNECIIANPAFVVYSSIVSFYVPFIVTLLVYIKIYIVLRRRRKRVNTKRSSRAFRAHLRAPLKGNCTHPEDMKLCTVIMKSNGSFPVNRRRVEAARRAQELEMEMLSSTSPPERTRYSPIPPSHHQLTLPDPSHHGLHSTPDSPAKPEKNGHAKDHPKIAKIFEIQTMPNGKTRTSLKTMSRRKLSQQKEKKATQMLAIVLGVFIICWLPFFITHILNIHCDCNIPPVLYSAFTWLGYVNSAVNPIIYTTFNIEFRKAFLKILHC
Muscarinic acetylcholine receptor M1 (Homo sapiens), sequence (P11229 whole entry, looked up): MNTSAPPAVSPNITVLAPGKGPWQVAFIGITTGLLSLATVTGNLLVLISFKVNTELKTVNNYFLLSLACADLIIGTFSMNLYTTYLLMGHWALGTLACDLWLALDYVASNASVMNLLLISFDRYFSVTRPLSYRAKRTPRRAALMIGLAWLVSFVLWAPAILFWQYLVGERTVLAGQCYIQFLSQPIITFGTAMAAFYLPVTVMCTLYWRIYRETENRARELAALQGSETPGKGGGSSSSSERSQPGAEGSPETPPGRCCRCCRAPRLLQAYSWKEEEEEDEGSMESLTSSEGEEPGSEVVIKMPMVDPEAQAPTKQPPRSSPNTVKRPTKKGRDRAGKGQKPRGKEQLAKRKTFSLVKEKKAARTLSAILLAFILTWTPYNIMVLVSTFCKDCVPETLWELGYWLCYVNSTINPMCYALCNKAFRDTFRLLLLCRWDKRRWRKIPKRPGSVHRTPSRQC
5-hydroxytryptamine receptor 2A (Homo sapiens), sequence (P28223 whole entry, looked up): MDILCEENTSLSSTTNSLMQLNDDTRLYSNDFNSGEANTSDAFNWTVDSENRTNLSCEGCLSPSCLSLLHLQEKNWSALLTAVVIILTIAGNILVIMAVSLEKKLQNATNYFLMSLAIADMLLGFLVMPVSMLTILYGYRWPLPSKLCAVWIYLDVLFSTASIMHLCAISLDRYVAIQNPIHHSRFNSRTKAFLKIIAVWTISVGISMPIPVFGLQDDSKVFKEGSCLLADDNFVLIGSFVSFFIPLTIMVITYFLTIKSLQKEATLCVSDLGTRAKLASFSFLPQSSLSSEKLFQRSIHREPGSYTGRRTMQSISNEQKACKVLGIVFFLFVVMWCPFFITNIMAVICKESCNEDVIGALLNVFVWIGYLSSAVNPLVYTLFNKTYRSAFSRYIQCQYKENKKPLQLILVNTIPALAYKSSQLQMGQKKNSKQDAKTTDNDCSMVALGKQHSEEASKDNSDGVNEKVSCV

On to `ClC=C(Cl)Cl`, for which the Potency result in assay [1], in assay [2], in assay [3], in assay [4], in assay [5] and in [6] was “inactive” throughout. In addition, the Potency result in assay [7], in assay [8], in assay [9], in assay [10], in assay [11] and in assay [12] was “inactive” throughout. For the same molecule, the Potency entry in assay [13], in assay [14] and in [15] was “inactive” each time.
As to `CCCCCCCCCCCCCCCCCCn1cc[n+](C)c1`, the Potency in assay [1] was 19.2 µM (active). The Potency entry in assay [2], in [3], in [4], in [5], in [6] and in [7] was “inactive” each time. Further, the Potency entry in assay [8], in assay [9], in assay [16], in assay [17], in [13] and in assay [14] was “inactive” in each case. The Potency result in assay [15] is “inactive”.
Take `CCCCc1c(C)nc(NCC)nc1OS(=O)(=O)N(C)C`: the Potency entry in [1], in assay [2], in assay [3], in assay [4], in [5] and in assay [6] was “inactive” each time. Further, the Potency entry in assay [7], in assay [9], in assay [18], in assay [16], in assay [17] and in assay [13] was “inactive” throughout. In addition, the Potency result in assay [15] is “inactive”.
Regarding `C1CCNCC1`, the Potency result in assay [1], in assay [2], in assay [3], in assay [4], in [5] and in [6] was “inactive” in each case. Moreover, the Potency result in assay [7], in assay [8], in [10], in assay [16], in assay [11] and in assay [17] was “inactive” throughout. For the same molecule, the Potency result in assay [19], in assay [12], in assay [13] and in assay [15] was “inactive” throughout.
In the case of `O=C(O)c1cc[c]([Hg][Cl])cc1`, the Potency in assay [1] was 48.6 µM (active); in [2] it was 21.7 µM (active). The Potency result in assay [3], in assay [4], in assay [5], in assay [6], in [7] and in [20] was “inactive” throughout. Further, the Potency entry in assay [9], in assay [10], in assay [18], in [16], in assay [11] and in assay [17] was “inactive” in each case. Besides, the Potency entry in assay [13] and in assay [14] was “inactive” throughout.
Regarding `CN1CCN(C(=O)O[C@H]2c3nccnc3C(=O)N2c2ccc(Cl)cn2)CC1`, the Potency entry in [1], in assay [2], in assay [3], in [4], in assay [5] and in assay [6] was “inactive” each time. Also, the Potency entry in assay [7], in assay [20], in assay [9], in assay [10], in assay [18] and in assay [16] was “inactive” in each case. The Potency entry in [11], in [17], in assay [14] and in assay [15] was “inactive” each time.
For `CCN(CC)C(=O)Cl`, the Potency result in [1], in assay [2], in assay [3], in [4], in [5] and in assay [6] was “inactive” throughout. The Potency entry in [7], in assay [20], in [9], in [10], in [16] and in assay [11] was “inactive” each time. The Potency entry in assay [17], in assay [12], in assay [13], in assay [14] and in [15] was “inactive” in each case.
For `C[C@]12CC[C@H]3[C@@H](CCC4=CC(=O)CC[C@@]43C)[C@@H]1CC[C@@H]2C(=O)O`, the Potency entry in assay [1], in assay [2], in [3], in assay [4], in assay [5] and in assay [6] was “inactive” throughout. Besides, the Potency entry in [7], in [20], in assay [9], in [10], in assay [18] and in assay [16] was “inactive” each time. Besides, the Potency entry in assay [11], in [17], in assay [13] and in [15] was “inactive” in each case.

Source of the values: PubChem BioAssay (Tox21).
